# From ChEMBL document CHEMBL2218924, “A broad activity screen in support of a chemogenomic map for kinase signalling research and drug discovery” (Biochem J, 2013)
# Tests used:
# [1] = target: T1, Serine/threonine-protein kinase TBK1 (Homo sapiens) (UniProt Q9UHD2); settings: at 10 µM
# T1 sequence (whole entry): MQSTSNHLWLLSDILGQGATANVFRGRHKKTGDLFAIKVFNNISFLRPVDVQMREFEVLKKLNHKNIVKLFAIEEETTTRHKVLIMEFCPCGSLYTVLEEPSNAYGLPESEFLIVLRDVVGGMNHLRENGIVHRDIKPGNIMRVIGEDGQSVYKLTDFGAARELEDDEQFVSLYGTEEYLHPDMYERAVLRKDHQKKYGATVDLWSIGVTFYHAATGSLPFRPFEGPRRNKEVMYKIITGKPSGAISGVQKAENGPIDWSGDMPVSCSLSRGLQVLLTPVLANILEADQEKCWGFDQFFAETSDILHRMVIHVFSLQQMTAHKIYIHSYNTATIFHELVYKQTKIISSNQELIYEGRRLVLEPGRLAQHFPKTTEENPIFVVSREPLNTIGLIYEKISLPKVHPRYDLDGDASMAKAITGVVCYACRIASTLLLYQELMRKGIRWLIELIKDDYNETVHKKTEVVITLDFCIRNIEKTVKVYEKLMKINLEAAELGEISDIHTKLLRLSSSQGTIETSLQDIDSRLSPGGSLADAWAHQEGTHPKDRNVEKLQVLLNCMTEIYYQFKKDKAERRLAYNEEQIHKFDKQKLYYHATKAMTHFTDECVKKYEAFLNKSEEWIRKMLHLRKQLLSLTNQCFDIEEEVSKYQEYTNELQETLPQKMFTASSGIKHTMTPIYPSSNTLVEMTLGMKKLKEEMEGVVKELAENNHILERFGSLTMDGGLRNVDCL
# [2] = target: T2, TGF-beta receptor type-1 (Homo sapiens) (UniProt P36897); settings: at 1 µM
# T2 sequence (whole entry): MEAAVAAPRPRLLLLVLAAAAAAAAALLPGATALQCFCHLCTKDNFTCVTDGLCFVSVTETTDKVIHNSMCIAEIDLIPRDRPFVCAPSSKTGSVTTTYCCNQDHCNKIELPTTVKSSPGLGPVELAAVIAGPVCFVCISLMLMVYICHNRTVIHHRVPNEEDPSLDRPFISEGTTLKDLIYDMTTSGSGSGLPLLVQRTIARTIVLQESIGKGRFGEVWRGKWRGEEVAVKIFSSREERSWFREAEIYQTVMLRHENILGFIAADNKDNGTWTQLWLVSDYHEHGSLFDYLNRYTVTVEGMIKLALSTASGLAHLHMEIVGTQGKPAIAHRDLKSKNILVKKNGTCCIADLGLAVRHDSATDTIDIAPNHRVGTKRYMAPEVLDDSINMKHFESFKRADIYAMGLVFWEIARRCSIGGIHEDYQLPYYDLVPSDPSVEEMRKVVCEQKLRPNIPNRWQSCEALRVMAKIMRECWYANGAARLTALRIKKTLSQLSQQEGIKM
# [3] = target: T2, TGF-beta receptor type-1 (Homo sapiens); settings: at 10 µM
# [4] = target: Insulin-like growth factor 1 receptor (Homo sapiens) (UniProt P08069); settings: at 1 µM
# Insulin-like growth factor 1 receptor (Homo sapiens), sequence (P08069 31-736 limits assumed): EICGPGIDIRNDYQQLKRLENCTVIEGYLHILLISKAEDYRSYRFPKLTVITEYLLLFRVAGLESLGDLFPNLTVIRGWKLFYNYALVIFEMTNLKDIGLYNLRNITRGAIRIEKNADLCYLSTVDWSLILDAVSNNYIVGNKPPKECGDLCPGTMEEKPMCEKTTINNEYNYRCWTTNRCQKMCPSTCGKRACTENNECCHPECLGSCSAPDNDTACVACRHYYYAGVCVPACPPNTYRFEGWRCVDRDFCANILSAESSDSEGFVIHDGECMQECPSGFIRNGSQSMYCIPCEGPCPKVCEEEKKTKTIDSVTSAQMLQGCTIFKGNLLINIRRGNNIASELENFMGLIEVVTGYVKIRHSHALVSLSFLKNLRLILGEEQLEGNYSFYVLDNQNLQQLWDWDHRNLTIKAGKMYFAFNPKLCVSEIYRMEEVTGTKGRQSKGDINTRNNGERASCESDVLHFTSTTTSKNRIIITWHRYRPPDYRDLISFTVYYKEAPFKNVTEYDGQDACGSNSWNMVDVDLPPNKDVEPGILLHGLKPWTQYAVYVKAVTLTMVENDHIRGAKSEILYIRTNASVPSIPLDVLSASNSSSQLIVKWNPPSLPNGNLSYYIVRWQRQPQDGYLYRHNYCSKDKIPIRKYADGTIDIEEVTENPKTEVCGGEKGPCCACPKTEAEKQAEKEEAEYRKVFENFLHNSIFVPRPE
# Insulin-like growth factor 1 receptor (Homo sapiens), sequence (P08069 741-1367 limits assumed): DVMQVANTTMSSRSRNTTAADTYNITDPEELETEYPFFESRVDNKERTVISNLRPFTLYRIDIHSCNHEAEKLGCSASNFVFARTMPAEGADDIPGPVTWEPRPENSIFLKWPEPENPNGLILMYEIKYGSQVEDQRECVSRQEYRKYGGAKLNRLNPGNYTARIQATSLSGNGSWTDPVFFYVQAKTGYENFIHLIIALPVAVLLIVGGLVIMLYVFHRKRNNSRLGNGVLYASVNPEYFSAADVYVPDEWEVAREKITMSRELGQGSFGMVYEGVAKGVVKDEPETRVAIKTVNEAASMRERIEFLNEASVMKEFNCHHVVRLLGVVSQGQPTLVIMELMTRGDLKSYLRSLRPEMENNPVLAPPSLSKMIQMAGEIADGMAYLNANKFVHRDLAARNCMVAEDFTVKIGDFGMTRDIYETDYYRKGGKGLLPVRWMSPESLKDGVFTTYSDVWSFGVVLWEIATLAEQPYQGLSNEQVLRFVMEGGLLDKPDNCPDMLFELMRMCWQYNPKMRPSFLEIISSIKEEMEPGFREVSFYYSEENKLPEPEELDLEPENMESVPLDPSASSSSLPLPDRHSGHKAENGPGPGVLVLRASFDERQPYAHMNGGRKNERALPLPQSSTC
# [5] = target: Insulin-like growth factor 1 receptor (Homo sapiens) (UniProt P08069); settings: at 10 µM
# [6] = target: T3, Inhibitor of nuclear factor kappa-B kinase subunit alpha (Homo sapiens) (UniProt O15111); settings: at 1 µM
# T3 sequence (whole entry): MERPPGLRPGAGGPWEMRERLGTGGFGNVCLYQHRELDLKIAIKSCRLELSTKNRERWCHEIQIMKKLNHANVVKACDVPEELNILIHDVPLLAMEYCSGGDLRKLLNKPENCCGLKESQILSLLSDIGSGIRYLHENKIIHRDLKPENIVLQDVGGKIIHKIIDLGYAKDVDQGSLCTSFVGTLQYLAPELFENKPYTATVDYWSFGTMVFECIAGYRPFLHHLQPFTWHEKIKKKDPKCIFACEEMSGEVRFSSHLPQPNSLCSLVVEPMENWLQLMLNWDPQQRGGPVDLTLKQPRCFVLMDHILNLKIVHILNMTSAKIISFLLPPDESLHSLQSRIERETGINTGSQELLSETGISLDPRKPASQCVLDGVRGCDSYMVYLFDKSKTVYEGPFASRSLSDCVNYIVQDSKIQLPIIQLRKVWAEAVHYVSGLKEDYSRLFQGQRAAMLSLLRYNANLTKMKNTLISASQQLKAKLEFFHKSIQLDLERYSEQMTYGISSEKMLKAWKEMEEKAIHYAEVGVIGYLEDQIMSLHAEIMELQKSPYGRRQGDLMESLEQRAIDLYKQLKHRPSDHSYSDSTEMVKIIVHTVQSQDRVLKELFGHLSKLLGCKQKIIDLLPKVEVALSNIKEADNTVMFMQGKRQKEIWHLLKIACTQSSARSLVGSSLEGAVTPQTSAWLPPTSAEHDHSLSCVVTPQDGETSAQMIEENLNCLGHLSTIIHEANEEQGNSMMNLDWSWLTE
# [7] = target: T3, Inhibitor of nuclear factor kappa-B kinase subunit alpha (Homo sapiens); settings: at 10 µM
# [8] = target: T4, Inhibitor of nuclear factor kappa-B kinase subunit beta (Homo sapiens) (UniProt O14920); settings: at 1 µM
# T4 sequence (whole entry): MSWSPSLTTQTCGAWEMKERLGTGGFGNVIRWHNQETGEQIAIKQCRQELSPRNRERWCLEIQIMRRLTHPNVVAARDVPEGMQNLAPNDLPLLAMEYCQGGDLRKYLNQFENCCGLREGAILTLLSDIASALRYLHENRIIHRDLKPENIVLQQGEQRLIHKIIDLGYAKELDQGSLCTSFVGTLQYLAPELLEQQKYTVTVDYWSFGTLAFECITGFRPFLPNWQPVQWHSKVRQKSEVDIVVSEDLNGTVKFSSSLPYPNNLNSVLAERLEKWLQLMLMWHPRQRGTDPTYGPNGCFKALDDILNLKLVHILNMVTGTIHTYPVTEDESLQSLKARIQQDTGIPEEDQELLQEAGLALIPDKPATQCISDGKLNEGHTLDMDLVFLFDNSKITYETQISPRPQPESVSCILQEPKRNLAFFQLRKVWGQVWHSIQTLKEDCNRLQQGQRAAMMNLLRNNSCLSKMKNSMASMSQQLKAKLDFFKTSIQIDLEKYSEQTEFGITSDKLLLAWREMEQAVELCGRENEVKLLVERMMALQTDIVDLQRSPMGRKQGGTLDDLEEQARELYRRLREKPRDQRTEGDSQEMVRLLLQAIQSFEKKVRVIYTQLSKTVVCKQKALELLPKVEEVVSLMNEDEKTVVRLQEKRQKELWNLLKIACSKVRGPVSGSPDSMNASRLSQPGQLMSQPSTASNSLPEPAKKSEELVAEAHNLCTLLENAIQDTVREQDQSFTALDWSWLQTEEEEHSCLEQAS
# [9] = target: T4, Inhibitor of nuclear factor kappa-B kinase subunit beta (Homo sapiens); settings: at 10 µM
# [10] = target: Insulin receptor (Homo sapiens) (UniProt P06213); settings: at 1 µM
# Insulin receptor (Homo sapiens), sequence (P06213 28-758 limits assumed): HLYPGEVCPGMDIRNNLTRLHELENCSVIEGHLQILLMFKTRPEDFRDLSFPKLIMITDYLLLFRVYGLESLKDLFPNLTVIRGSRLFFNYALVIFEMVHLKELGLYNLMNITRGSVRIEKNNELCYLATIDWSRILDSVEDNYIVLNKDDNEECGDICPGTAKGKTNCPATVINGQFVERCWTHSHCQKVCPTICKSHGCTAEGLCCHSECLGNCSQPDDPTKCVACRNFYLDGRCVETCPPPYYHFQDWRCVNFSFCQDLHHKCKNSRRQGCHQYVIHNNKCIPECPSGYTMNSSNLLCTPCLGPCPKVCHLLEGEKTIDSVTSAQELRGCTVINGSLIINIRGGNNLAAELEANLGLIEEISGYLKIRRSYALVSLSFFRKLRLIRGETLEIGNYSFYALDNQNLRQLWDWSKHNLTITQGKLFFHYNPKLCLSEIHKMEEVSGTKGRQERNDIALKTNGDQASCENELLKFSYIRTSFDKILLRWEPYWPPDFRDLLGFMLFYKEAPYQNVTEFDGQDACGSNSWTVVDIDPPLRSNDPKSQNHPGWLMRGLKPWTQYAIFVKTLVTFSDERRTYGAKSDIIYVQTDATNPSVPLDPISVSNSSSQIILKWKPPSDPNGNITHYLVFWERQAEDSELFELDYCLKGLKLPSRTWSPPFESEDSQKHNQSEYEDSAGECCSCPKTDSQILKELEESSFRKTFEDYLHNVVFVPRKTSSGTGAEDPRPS
# Insulin receptor (Homo sapiens), sequence (P06213 763-1382 limits assumed): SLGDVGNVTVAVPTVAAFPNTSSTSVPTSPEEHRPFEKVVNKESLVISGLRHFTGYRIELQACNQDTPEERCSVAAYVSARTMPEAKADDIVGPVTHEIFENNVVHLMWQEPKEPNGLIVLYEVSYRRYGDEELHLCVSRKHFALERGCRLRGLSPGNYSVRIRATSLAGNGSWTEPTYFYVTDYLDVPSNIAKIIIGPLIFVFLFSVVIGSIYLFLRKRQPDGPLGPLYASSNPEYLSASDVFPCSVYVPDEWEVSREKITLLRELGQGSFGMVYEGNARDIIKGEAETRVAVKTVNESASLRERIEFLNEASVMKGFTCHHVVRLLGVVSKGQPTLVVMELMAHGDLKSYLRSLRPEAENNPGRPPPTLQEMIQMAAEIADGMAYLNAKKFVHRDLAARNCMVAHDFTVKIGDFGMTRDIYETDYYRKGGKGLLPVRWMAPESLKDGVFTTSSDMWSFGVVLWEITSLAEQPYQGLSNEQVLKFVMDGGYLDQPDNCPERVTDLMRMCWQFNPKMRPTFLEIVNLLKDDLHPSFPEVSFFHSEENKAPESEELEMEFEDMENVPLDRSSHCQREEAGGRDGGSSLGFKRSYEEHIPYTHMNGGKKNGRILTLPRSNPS
smiles,measurement,setting,value
CCOc1cc2ncnc(Nc3cccc(Br)c3)c2cc1OCC,residual activity,[1],33%
same,residual activity,[2],89%
same,residual activity,[3],81%
same,residual activity,[4],104%
same,residual activity,[5],100%
same,residual activity,[6],108%
same,residual activity,[7],108%
same,residual activity,[8],97%
same,residual activity,[9],82%
same,residual activity,[10],104%
